# The supplement of paper PMC8728848
# The sample as a whole holds a higher share of the strongest signals than the screen did.
# Experiments:
# Test in all cases: glycan array binding signal (z-score within array); higher = stronger binding
# Conditions in all cases: glycan notation: IUPAC condensed, linker removed
# [1] = molecular target: Fuc(a1-2)Gal(b1-3)GalNAc(a1-3)[Fuc(a1-2)]Gal(b1-4)Glc
# How it was run: (§1)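 Columns mapping to the same glycan were averaged after glycan names were converted to IUPAC-condensed notation. The data come from 3228 arrays in the Consortium for Functional Glycomics database, limited to those with an available protein sequence. Binding is reported as a within-array Z-score averaged across arrays of one protein sequence and across linkers.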
# [2] = molecular target: Fuc(a1-2)Gal(b1-3)GlcNAc
# How it was run: as §1
# [3] = molecular target: Fuc(a1-2)Gal(b1-3)GlcNAc(b1-3)[Neu5Ac(a2-6)Gal(b1-4)GlcNAc(b1-6)]Gal(b1-4)Glc
# How it was run: as §1
# [4] = molecular target: Fuc(a1-2)Gal(b1-3)[Fuc(a1-4)]GlcNAc(b1-3)[Fuc(a1-3)[Gal(b1-4)]GlcNAc(b1-6)]Gal(b1-4)Glc
# How it was run: as §1
# [5] = molecular target: Fuc(a1-2)Gal(b1-4)GlcNAc(b1-2)Man
# How it was run: as §1
# [6] = molecular target: Fuc(a1-2)Gal(b1-4)GlcNAc(b1-2)[Fuc(a1-2)Gal(b1-4)GlcNAc(b1-4)]Man(a1-3)[Fuc(a1-2)Gal(b1-4)GlcNAc(b1-2)Man(a1-6)]Man(b1-4)GlcNAc(b1-4)GlcNAc
# How it was run: as §1
# [7] = molecular target: Fuc(a1-2)Gal(b1-4)GlcNAc(b1-3)[Fuc(a1-3)[Gal(b1-4)]GlcNAc(b1-6)]Gal(b1-4)Glc
# How it was run: as §1
# [8] = molecular target: Fuc(a1-2)[GalNAc(a1-3)]Gal(b1-4)GlcNAc(b1-6)GalNAc
# How it was run: as §1
# [9] = molecular target: Fuc(a1-3)[Gal(b1-4)]GlcNAc(b1-2)Man(a1-3)[Fuc(a1-3)[Gal(b1-4)]GlcNAc(b1-2)Man(a1-6)]Man(b1-4)GlcNAc(b1-4)[Fuc(a1-6)]GlcNAc
# How it was run: as §1
# [10] = molecular target: Fuc(a1-3)[Gal(b1-4)]GlcNAc(b1-6)[Gal(b1-3)GlcNAc(b1-3)]Gal(b1-4)Glc
# How it was run: as §1
# [11] = molecular target: Fuc(a1-3)[GalNAc(b1-4)]GlcNAc
# How it was run: as §1
# [12] = molecular target: Fuc(a1-4)GlcNAc
# How it was run: as §1
# [13] = molecular target: Gal(a1-3)Gal(b1-4)GlcNAc(b1-6)GalNAc
# How it was run: as §1
# [14] = molecular target: Gal(a1-3)GalNAc
# How it was run: as §1
# [15] = molecular target: Gal(b1-3)GalNAc(b1-4)Gal(b1-4)Glc
# How it was run: as §1
# [16] = molecular target: Gal(b1-3)GlcNAc(b1-3)Gal(b1-4)GlcNAc(b1-6)[Gal(b1-3)GlcNAc(b1-3)]Gal(b1-4)Glc
# How it was run: as §1
# [17] = molecular target: Gal(b1-3)GlcNAc(b1-3)Gal(b1-4)[Fuc(a1-3)]GlcNAc(b1-6)[Gal(b1-3)GlcNAc(b1-3)]Gal(b1-4)Glc
# How it was run: as §1
# [18] = molecular target: Gal(b1-3)[GlcNAc(b1-6)]GalNAc
# How it was run: as §1
# [19] = molecular target: Gal(b1-4)GlcNAc(b1-2)[Gal(b1-4)GlcNAc(b1-6)]Man(a1-6)[GlcNAc(b1-4)][Gal(b1-4)GlcNAc(b1-2)Man(a1-3)]Man(b1-4)GlcNAc(b1-4)GlcNAc
# How it was run: as §1
# [20] = molecular target: Gal(b1-4)GlcNAc(b1-3)Gal(b1-4)Glc
# How it was run: as §1
# [21] = molecular target: Gal(b1-4)GlcNAc(b1-3)Gal(b1-4)GlcNAc(b1-3)Gal(b1-4)GlcNAc(b1-3)Gal(b1-4)GlcNAc(b1-3)Gal(b1-4)GlcNAc(b1-2)Man(a1-3)[Gal(b1-4)GlcNAc(b1-3)Gal(b1-4)GlcNAc(b1-3)Gal(b1-4)GlcNAc(b1-3)Gal(b1-4)GlcNAc(b1-3)Gal(b1-4)GlcNAc(b1-2)Man(a1-6)]Man(b1-4)GlcNAc(b1-4)GlcNAc
# How it was run: as §1
# [22] = molecular target: Gal(b1-4)GlcNAc(b1-3)Gal(b1-4)[Fuc(a1-3)]GlcNAc(b1-3)Gal(b1-4)[Fuc(a1-3)]GlcNAc
# How it was run: as §1
# [23] = molecular target: Gal(b1-4)GlcNAc(b1-6)Gal(b1-4)GlcNAc
# How it was run: as §1
# [24] = molecular target: Gal3S(b1-4)Glc
# How it was run: as §1
# [25] = molecular target: Gal3S(b1-4)[Fuc(a1-3)]GlcNAc
# How it was run: as §1
# [26] = molecular target: Gal6S(b1-4)GlcNAc6S
# How it was run: as §1
# [27] = molecular target: Glc(a1-6)Glc(a1-6)Glc(a1-6)Glc
# How it was run: as §1
# [28] = molecular target: GlcNAc(b1-3)Gal(b1-4)GlcNAc(b1-2)Man(a1-3)[GlcNAc(b1-3)Gal(b1-4)GlcNAc(b1-2)Man(a1-6)]Man(b1-4)GlcNAc(b1-4)GlcNAc
# How it was run: as §1
# [29] = molecular target: GlcNAc(b1-3)Gal(b1-4)GlcNAc(b1-3)Gal(b1-4)GlcNAc
# How it was run: as §1
# [30] = molecular target: GlcNAc(b1-3)Gal(b1-4)GlcNAc(b1-3)Gal(b1-4)GlcNAc(b1-2)[GlcNAc(b1-3)Gal(b1-4)GlcNAc(b1-3)Gal(b1-4)GlcNAc(b1-6)]Man(a1-6)[GlcNAc(b1-3)Gal(b1-4)GlcNAc(b1-3)Gal(b1-4)GlcNAc(b1-2)Man(a1-3)]Man(b1-4)GlcNAc(b1-4)[Fuc(a1-6)]GlcNAc
# How it was run: as §1
binder,measurement,setting,value
Epf (Streptococcus pyogenes) (protein) GDHGPEFNGVMVVKAAEAEELPDDLMNFKGTWEVSADGSSGRFFSKGATDSYVFHLIPAKDVKKPGWREHNEVKDSYIKIDKQSIAARYKTSTTAPYSVAFKVNTKSLIKDHDYKITFEQGQIASGITVDYRIGSAFNKTTDDSFKISDESKYASNVKIEGEEQGFKQREQGDKTISFRTLKEGPMSLVLLSKVEKKPQGDLDVEFKNLKIIDVTNPSQLDKGVAYVGNKNVQLTLKSDDGRTNFEGDEISLFNSRGELLQTVTVTKDQQNPISITLSEDQAKSLKNKEKLKVSIKQKQSKKTSKDFFFEVGIDPKVEAKQKEKLLELDKVKKQIEDSINGDAWLPEKPVDLQGDHGLSAWSHPQFEK,glycan array binding signal (z-score),[1],-0.202
same,glycan array binding signal (z-score),[2],-0.175
same,glycan array binding signal (z-score),[3],0.514
same,glycan array binding signal (z-score),[4],3.33
same,glycan array binding signal (z-score),[5],0.654
same,glycan array binding signal (z-score),[6],-0.184
same,glycan array binding signal (z-score),[7],2.21
same,glycan array binding signal (z-score),[8],-0.052
same,glycan array binding signal (z-score),[9],-0.996
same,glycan array binding signal (z-score),[10],-2.21
same,glycan array binding signal (z-score),[11],2.73
same,glycan array binding signal (z-score),[12],-0.354
same,glycan array binding signal (z-score),[13],-1.75
same,glycan array binding signal (z-score),[14],0.627
same,glycan array binding signal (z-score),[15],-0.182
same,glycan array binding signal (z-score),[16],2.25
same,glycan array binding signal (z-score),[17],3.16
same,glycan array binding signal (z-score),[18],0.807
same,glycan array binding signal (z-score),[19],3.4
same,glycan array binding signal (z-score),[20],-1.14
same,glycan array binding signal (z-score),[21],2.53
same,glycan array binding signal (z-score),[22],-1.31
same,glycan array binding signal (z-score),[23],-0.547
same,glycan array binding signal (z-score),[24],1.73
same,glycan array binding signal (z-score),[25],1
same,glycan array binding signal (z-score),[26],2.34
same,glycan array binding signal (z-score),[27],0
same,glycan array binding signal (z-score),[28],-0.562
same,glycan array binding signal (z-score),[29],0.659
same,glycan array binding signal (z-score),[30],0.082
